# Key:
# Assay in all cases: DAPPL (digital affinity profiling via proximity ligation, sequencing); 10 mM Tris-HCl pH 7.5, 50 mM NaCl, 1 mM DTT, 4% glycerol, room temperature, 30 min; GST-TFs on glutathione beads, 16-mer random dsDNA library, 0.1% formaldehyde crosslink after washing; high values mean tight binding
# FLI1 = molecular target: T1, FLI1 (Homo sapiens, UniProt Q01543 1-452); settings: protein: recombinant; tags: N-terminal GST; dsDNA, one strand shown
# T1 sequence: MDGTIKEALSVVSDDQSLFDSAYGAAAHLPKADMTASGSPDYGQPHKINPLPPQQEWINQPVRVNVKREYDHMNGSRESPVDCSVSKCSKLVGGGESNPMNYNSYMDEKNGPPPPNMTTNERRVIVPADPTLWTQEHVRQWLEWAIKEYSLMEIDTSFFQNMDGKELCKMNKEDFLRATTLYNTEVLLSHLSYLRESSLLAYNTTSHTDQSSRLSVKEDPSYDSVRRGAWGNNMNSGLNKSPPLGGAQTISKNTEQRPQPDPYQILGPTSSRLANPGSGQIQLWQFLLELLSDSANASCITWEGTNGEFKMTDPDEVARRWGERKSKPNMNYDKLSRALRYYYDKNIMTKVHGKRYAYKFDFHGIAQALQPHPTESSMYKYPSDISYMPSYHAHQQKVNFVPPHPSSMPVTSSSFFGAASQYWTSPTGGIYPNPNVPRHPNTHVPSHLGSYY
# Procedure, shortened: (§1)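 Each value of binding signal is a hexamer's read frequency for a factor divided by the same hexamer's frequency in the tag-only sample. Barcoded, bead-captured GST fusions of human transcription factors made in yeast were pooled with that sample and incubated with 200 nmole of a random double-stranded 16-mer DNA library in Tris/NaCl/DTT/glycerol buffer at room temperature for 30 min. Washing, 0.1% formaldehyde crosslinking, proximity ligation, PCR and Illumina NextSeq500 sequencing followed.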
# ELK1 = molecular target: T2, ELK1 (Homo sapiens, UniProt P19419 1-428); settings: protein: recombinant; tags: N-terminal GST; dsDNA, one strand shown
# T2 sequence: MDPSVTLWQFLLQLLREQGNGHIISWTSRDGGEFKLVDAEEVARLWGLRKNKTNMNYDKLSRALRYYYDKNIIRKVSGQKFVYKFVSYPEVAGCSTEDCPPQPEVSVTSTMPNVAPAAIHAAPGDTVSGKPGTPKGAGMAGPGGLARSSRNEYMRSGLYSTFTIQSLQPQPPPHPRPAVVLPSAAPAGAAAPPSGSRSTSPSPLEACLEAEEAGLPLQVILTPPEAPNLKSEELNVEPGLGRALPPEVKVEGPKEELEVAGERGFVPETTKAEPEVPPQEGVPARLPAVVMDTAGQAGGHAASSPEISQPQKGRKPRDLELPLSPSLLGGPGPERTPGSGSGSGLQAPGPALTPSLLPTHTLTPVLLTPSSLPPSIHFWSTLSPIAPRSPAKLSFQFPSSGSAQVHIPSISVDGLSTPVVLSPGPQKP
# Procedure, shortened: as §1
# GABPA = molecular target: T3, GABPA (Homo sapiens, UniProt Q06546 1-454); settings: protein: recombinant; tags: N-terminal GST; dsDNA, one strand shown
# T3 sequence: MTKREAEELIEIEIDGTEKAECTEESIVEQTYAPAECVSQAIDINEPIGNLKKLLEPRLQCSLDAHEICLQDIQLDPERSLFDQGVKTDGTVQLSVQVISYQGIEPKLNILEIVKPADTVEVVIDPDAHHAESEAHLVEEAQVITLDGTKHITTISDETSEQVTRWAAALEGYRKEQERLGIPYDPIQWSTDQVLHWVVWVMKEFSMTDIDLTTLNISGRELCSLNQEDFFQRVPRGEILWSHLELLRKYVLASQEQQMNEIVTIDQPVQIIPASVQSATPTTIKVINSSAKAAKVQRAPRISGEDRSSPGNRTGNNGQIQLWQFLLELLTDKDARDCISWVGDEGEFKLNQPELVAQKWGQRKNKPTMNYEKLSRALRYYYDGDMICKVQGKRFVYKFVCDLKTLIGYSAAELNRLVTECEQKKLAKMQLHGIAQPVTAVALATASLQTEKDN
# Procedure, shortened: as §1
# ERG = molecular target: T4, ERG (Homo sapiens, UniProt P11308 1-479); settings: protein: recombinant; tags: N-terminal GST; dsDNA, one strand shown
# T4 sequence: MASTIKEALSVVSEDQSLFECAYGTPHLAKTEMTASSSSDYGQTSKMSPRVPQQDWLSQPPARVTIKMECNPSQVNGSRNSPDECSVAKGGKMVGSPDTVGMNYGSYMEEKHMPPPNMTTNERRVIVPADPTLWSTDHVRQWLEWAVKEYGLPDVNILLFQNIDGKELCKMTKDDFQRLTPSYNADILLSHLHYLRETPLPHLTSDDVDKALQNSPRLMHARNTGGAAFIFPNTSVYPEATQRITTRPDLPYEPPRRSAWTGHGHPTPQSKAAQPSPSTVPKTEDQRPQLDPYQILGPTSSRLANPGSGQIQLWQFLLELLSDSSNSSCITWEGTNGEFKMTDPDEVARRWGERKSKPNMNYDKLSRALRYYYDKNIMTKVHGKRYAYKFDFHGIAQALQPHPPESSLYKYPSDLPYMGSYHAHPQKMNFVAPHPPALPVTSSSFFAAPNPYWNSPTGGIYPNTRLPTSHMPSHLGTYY
# Procedure, shortened: as §1
# ELF1 = ELF1 (Homo sapiens, UniProt P32519 1-619); settings: protein: recombinant; tags: N-terminal GST; dsDNA, one strand shown
# Procedure, shortened: as §1
# EHF = molecular target: T5, EHF (Homo sapiens, UniProt Q9NZC4 1-300); settings: protein: recombinant; tags: N-terminal GST; dsDNA, one strand shown
# T5 sequence: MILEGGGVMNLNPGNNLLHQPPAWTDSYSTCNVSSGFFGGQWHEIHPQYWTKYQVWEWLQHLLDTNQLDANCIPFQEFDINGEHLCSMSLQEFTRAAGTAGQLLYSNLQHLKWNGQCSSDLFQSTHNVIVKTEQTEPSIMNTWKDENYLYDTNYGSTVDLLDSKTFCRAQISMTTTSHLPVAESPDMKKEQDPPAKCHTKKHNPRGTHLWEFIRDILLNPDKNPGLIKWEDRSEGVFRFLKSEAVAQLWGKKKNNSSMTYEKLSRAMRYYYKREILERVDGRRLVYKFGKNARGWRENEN
# Procedure, shortened: as §1
# SPI1 = SPI1 (Homo sapiens, UniProt P17947 1-270); settings: protein: recombinant; tags: N-terminal GST; dsDNA, one strand shown
# Procedure, shortened: as §1
# SPIB = SPIB (Homo sapiens, UniProt Q01892 1-262); settings: protein: recombinant; tags: N-terminal GST; dsDNA, one strand shown
# Procedure, shortened: as §1
# ELK3 = molecular target: T6, ELK3 (Homo sapiens, UniProt P41970 1-407); settings: protein: recombinant; tags: N-terminal GST; dsDNA, one strand shown
# T6 sequence: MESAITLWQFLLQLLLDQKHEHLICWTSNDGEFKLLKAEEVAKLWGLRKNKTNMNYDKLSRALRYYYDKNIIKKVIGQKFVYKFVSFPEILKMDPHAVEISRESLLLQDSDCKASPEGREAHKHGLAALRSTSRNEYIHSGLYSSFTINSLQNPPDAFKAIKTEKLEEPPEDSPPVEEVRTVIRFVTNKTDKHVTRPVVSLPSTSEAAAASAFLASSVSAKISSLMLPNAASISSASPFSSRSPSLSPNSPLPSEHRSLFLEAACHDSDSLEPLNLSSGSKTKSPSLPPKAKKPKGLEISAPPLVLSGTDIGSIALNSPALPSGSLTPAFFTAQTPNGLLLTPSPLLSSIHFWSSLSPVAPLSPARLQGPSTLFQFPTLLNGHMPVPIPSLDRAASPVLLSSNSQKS
# Procedure, shortened: as §1
# FEV = molecular target: T7, FEV (Homo sapiens, UniProt Q99581 1-238); settings: protein: recombinant; tags: N-terminal GST; dsDNA, one strand shown
# T7 sequence: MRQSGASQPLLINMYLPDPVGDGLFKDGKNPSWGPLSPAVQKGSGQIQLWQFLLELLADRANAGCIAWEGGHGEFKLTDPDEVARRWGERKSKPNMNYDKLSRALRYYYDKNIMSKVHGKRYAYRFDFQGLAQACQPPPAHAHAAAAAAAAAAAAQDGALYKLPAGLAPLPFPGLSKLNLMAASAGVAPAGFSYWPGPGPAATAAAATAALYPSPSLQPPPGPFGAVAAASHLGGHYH
# Procedure, shortened: as §1
# ETV5 = ETV5 (Homo sapiens, UniProt P41161 1-510); settings: protein: recombinant; tags: N-terminal GST; dsDNA, one strand shown
# Procedure, shortened: as §1
# HSF1 = HSF1 (Homo sapiens, UniProt Q00613 1-529); settings: protein: recombinant; tags: N-terminal GST; chain copies: 3; dsDNA, one strand shown
# Procedure, shortened: as §1
# SPIC = molecular target: T8, SPIC (Homo sapiens, UniProt Q8N5J4 1-248); settings: protein: recombinant; tags: N-terminal GST; dsDNA, one strand shown
# T8 sequence: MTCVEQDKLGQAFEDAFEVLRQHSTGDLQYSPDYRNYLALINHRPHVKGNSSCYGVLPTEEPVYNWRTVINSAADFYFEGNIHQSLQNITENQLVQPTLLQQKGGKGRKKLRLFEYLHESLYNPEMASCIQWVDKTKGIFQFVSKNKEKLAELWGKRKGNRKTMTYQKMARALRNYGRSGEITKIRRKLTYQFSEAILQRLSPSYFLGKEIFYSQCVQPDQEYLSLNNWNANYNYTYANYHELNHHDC
# Procedure, shortened: as §1
# ELF4 = ELF4 (Homo sapiens, UniProt Q99607 1-663); settings: protein: recombinant; tags: N-terminal GST; dsDNA, one strand shown
# Procedure, shortened: as §1
# ELK4 = molecular target: T9, ELK4 (Homo sapiens, UniProt P28324-2 1-405); settings: protein: recombinant; tags: N-terminal GST; dsDNA, one strand shown
# T9 sequence: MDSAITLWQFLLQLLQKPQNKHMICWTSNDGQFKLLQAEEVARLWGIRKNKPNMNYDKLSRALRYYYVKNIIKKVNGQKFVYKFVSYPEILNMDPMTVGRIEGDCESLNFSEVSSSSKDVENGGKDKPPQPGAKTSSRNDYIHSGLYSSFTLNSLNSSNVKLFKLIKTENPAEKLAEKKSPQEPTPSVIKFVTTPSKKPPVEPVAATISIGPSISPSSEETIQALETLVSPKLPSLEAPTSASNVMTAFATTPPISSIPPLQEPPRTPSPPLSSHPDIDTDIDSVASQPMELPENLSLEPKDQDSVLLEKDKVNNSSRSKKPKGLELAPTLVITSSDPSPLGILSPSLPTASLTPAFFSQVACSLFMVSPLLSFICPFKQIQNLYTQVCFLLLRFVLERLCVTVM
# Procedure, shortened: as §1
# ETV2 = molecular target: T10, ETV2 (Homo sapiens, UniProt O00321 1-342); settings: protein: recombinant; tags: N-terminal GST; dsDNA, one strand shown
# T10 sequence: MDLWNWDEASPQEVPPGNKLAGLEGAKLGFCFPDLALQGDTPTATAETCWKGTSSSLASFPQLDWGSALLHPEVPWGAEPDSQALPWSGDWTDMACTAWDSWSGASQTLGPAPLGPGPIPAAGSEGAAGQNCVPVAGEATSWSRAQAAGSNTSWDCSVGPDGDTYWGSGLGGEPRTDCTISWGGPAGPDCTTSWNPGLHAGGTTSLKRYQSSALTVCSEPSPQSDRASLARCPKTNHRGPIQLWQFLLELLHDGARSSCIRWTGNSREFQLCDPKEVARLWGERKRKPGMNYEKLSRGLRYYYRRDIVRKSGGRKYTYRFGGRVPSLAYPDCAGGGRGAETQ
# Procedure, shortened: as §1
# ELF3 = molecular target: T11, ELF3 (Homo sapiens, UniProt P78545 1-371); settings: protein: recombinant; tags: N-terminal GST; dsDNA, one strand shown
# T11 sequence: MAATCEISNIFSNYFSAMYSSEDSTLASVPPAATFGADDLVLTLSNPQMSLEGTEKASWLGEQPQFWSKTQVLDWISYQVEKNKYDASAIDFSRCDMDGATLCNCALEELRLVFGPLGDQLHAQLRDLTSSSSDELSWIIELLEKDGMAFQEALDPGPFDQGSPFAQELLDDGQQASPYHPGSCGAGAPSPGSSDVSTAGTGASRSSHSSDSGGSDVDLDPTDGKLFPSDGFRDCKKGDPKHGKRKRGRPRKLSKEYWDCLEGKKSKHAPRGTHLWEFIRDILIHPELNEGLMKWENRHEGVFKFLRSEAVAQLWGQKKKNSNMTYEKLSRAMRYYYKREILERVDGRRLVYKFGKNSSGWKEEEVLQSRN
# Procedure, shortened: as §1
# CRX = CRX (Homo sapiens, UniProt O43186 1-299); settings: protein: recombinant; tags: N-terminal GST; dsDNA, one strand shown
# Procedure, shortened: as §1
# ETV1 = ETV1 (Homo sapiens, UniProt P50549 1-477); settings: protein: recombinant; tags: N-terminal GST; dsDNA, one strand shown
# Procedure, shortened: as §1
# ETV1, sequence (P50549 whole entry): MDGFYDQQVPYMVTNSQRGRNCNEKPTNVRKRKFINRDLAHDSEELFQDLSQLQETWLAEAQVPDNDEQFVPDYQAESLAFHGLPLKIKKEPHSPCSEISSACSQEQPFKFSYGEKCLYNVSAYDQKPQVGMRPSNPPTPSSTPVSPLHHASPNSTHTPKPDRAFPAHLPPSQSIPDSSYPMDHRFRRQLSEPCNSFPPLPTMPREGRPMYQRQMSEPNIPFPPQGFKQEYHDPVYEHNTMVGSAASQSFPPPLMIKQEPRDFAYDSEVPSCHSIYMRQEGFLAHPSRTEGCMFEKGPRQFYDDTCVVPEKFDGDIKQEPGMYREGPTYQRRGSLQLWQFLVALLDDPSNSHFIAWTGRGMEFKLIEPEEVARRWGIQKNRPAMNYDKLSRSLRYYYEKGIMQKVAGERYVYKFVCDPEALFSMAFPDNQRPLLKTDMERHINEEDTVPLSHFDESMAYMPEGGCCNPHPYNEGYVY
# HSF1, sequence (Q00613 whole entry): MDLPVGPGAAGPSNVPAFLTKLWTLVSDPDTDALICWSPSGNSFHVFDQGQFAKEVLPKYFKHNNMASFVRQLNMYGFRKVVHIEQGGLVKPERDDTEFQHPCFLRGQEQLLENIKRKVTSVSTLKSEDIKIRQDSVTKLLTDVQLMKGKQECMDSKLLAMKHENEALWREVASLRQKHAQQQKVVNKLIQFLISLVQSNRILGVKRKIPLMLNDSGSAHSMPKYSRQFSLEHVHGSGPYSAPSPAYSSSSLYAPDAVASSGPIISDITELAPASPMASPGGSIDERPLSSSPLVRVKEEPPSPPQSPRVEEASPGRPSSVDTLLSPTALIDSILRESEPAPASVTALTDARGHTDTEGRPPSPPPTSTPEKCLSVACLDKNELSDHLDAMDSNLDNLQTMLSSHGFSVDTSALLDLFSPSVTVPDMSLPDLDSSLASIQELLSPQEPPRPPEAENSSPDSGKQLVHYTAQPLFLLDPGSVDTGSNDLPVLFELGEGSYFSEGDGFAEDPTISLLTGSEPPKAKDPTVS
# SPIB, sequence (Q01892 whole entry): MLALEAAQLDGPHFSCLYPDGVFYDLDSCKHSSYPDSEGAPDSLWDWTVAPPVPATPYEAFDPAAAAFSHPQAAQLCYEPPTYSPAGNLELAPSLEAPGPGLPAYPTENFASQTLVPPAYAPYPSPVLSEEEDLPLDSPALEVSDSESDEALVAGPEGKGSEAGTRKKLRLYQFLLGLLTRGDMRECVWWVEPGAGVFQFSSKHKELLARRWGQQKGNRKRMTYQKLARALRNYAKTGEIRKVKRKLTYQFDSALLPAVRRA
# ELF4, sequence (Q99607 whole entry): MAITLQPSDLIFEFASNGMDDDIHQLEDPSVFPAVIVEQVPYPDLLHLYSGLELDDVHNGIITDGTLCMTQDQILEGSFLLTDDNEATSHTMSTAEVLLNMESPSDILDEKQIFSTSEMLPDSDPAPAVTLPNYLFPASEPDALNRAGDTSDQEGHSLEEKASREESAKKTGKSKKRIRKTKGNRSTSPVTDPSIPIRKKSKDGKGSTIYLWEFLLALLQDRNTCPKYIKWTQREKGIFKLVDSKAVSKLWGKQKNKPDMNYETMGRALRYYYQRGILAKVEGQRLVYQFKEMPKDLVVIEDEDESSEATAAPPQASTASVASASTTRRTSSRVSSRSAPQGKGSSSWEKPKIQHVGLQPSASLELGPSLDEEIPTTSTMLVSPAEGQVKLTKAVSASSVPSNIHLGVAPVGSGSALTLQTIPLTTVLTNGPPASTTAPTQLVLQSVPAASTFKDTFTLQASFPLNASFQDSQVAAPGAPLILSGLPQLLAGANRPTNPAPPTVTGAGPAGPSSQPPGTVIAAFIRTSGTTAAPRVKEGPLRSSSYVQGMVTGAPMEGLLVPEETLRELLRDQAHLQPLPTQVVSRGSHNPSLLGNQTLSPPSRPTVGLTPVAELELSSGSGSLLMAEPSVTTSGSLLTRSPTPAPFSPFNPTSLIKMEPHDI
# ETV5, sequence (P41161 whole entry): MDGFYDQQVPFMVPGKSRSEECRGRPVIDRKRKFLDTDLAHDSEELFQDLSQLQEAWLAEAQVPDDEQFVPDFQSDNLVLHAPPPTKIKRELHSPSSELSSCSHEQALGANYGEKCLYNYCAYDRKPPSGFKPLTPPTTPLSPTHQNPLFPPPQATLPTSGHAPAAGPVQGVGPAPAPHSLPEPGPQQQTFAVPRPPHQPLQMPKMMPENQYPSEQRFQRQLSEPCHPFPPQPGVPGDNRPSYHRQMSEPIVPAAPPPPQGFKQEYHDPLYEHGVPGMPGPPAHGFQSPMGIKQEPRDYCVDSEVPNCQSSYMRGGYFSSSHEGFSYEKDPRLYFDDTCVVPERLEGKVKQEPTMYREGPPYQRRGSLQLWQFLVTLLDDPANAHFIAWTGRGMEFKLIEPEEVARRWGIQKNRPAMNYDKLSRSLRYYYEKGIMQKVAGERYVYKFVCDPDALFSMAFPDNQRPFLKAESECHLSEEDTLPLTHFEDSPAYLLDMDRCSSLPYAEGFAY
# ELF1, sequence (P32519 whole entry): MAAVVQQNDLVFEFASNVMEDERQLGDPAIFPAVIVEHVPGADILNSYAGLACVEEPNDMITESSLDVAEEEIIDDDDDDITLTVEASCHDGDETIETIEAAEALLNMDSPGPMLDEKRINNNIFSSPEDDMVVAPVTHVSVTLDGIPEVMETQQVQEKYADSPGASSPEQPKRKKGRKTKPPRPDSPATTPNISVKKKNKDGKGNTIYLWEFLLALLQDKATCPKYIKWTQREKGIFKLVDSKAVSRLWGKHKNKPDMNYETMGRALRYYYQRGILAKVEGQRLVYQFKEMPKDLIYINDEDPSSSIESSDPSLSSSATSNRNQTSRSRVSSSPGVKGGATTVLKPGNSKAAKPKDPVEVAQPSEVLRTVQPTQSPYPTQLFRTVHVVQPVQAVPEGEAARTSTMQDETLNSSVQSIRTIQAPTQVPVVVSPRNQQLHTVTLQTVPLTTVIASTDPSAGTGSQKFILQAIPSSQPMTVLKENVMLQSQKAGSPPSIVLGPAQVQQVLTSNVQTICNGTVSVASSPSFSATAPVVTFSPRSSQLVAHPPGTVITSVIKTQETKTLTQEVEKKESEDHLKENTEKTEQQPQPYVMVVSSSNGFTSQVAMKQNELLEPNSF
# CRX, sequence (O43186 whole entry): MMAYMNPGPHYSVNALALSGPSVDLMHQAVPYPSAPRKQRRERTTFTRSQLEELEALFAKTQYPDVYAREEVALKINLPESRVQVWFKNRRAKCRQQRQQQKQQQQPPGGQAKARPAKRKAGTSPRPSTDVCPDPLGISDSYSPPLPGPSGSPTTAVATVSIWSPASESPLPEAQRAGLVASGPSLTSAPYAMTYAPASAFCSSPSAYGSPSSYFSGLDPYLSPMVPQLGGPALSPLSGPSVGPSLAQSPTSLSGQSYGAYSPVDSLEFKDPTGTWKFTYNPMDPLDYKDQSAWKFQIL
sequence,measurement,setting,value
TTCATT,binding signal,FLI1,"1.25 fold enrichment (6-mer frequency, TF over GST control)"
same,binding signal,ELK1,"1.19 fold enrichment (6-mer frequency, TF over GST control)"
same,binding signal,GABPA,"1.16 fold enrichment (6-mer frequency, TF over GST control)"
same,binding signal,ERG,"1.2 fold enrichment (6-mer frequency, TF over GST control)"
same,binding signal,ELF1,"1.24 fold enrichment (6-mer frequency, TF over GST control)"
same,binding signal,EHF,"1.21 fold enrichment (6-mer frequency, TF over GST control)"
same,binding signal,SPI1,"1.21 fold enrichment (6-mer frequency, TF over GST control)"
same,binding signal,SPIB,"1.22 fold enrichment (6-mer frequency, TF over GST control)"
same,binding signal,ELK3,"1.23 fold enrichment (6-mer frequency, TF over GST control)"
same,binding signal,FEV,"1.23 fold enrichment (6-mer frequency, TF over GST control)"
same,binding signal,ETV5,"1.29 fold enrichment (6-mer frequency, TF over GST control)"
same,binding signal,HSF1,"1.12 fold enrichment (6-mer frequency, TF over GST control)"
same,binding signal,SPIC,"1.37 fold enrichment (6-mer frequency, TF over GST control)"
same,binding signal,ELF4,"1.21 fold enrichment (6-mer frequency, TF over GST control)"
same,binding signal,ELK4,"1.29 fold enrichment (6-mer frequency, TF over GST control)"
same,binding signal,ETV2,"1.17 fold enrichment (6-mer frequency, TF over GST control)"
same,binding signal,ELF3,"1.12 fold enrichment (6-mer frequency, TF over GST control)"
same,binding signal,CRX,"1.15 fold enrichment (6-mer frequency, TF over GST control)"
same,binding signal,ETV1,"1.21 fold enrichment (6-mer frequency, TF over GST control)"

# From publication PMC7862700, “An all-to-all approach to the identification of sequence-specific readers for epigenetic DNA modifications on cytosine”
